Kir21 block – inhibitors of mouse Kir2.1 inward-rectifier potassium channel; HEK293-Kir2.1, FluxOR thallium flux fluorescence; hits give low values; B-score at 10 µM; 0.85% of 310,000 active; AID 1672, 2009;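 active = fluorescence ratio B-score at or below minus 3 SD of library scores, with starting-brightness B-score within 2 SD, cut at about -4.2 in these data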;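 also: channel flux triggered by added potassium and thallium sulfate stimulus; B-score of peak minus minimum fluorescence over baseline after thallium stimulus; more negative B-score means stronger Kir2.1 block with less thallium influx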
ANO1 block – TMEM16A chloride channel inhibitors, primary screen, cell-based, HTS. Anoctamin-1 (Mus musculus), Q8BHY3. HEK293 TMEM16A/YFP iodide influx fluorescence, ionomycin. normalized B-score (activity score, 25-100; higher = stronger inhibition) at 10 µM. 1.2% of 310,000 active. AID 588511, 2011;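 active = ratio plate-corrected score three or more library SD toward inhibition, starting fluorescence score within five deviations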;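 also: score derived from kinetic fluorescence span divided by baseline fluorescence per well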
Target sequence (Q8BHY3 whole entry, looked up): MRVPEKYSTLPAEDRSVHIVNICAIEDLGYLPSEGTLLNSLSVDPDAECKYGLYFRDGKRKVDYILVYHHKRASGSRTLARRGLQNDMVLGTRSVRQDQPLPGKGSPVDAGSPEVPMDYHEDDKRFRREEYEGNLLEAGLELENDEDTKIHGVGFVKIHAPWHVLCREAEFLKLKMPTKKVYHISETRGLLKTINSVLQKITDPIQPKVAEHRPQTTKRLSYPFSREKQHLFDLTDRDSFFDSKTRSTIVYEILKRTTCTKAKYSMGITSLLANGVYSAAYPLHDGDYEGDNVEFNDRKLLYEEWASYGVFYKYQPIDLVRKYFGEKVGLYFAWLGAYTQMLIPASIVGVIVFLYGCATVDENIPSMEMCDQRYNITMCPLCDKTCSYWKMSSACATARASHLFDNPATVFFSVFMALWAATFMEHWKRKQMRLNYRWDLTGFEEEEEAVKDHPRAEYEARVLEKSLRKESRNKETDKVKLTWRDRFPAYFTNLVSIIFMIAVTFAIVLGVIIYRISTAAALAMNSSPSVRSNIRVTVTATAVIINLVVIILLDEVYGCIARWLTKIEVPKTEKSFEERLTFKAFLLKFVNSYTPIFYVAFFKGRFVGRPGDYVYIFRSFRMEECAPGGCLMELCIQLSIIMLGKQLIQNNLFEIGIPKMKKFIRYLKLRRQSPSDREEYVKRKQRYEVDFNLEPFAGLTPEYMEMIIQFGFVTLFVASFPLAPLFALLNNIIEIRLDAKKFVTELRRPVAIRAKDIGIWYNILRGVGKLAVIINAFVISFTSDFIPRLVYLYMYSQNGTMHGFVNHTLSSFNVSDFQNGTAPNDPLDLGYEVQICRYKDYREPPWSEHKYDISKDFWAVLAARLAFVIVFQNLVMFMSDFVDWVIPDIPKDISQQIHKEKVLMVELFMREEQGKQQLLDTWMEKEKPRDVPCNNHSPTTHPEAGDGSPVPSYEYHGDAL
TMEM16A act – TMEM16A chloride channel activators or potentiators, primary screen, cell-based, HTS; HEK293 TMEM16A/YFP-H148Q/I152L, iodide quench fluorescence; hits give low values; B-score at 10 µM; 0.3% of 340,000 active;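 active = fluorescence-ratio B-score plate-corrected deviation score at least 3 library SD below zero, with starting fluorescence score within 5 deviations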;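 also: channel opened by trigger with iodide after compound preincubation; score built on the fluorescence ratio of max minus min over baseline; more negative score means more quench and so TMEM16A activation or potentiation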
CHT allo act – CHT positive allosteric modulators, primary screen, cell-based, membrane potential dye, choline EC20. High affinity choline transporter 1 (Homo sapiens), Q9GZV3. CHT-expressing cells; hits give high values; LV-AA mutant CHT in HEK293 cells. B-score at 10 µM. 0.49% of 310,000 active;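 active = initial fluorescence not abnormally high and integrated response B-score, plate-corrected, over 3 SD above library mean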
Rce1 inh – yeast Rce1p protease inhibitors, primary screen, biochemical, fluorescence, cell-free homogeneous | yeast membranes, quenched prenylated peptide cleavage fluorescence | calls only | 0.27% of 290,000 active | AID 2563, 2010;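 active = fall in fluorescence gain of 50% or more versus controls, with final raw signal at or below 3038400; inconclusive = same 50% fall but final raw signal above 3038400; inactive = fall in fluorescence gain under 50%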;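 also: plate controls were neutral control wells for no effect and wells lacking membranes for full effect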
CHT inh – inhibitors of human choline transporter CHT; 0.86% of 310,000 active; CHT-expressing cells, membrane potential dye, choline response; hits give low values; AID 488975, 2010; High affinity choline transporter 1 (Homo sapiens), Q9GZV3; B-score at 10 µM;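 active = B-score over 3 SD under the library average, and starting fluorescence ratio not unusually high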;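 also: choline stimulus applied at its EC90 after an EC20 pre-addition; B-score computed on integrated fluorescence ratio after choline addition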
CHT inh conf – CHT inhibitors, confirmation, cell-based, membrane potential dye, duplicate | CHT activity remaining % of control (hits give low values), % at 10 µM | 70% of 2,400 active | shares compounds with CHT inh | CHT-expressing cells, choline membrane potential dye; LV-to-AA substituted CHT, HEK293 cells;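 active = choline transporter activity left, mean of duplicates at 10 µM, below buffer-only control mean minus 3 SD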;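 also: depolarization triggered by choline at its EC90 following an EC20 pre-addition; 0% = hemicholinium-3 full block and 100% = buffer-only control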
HEK293 MPD ctr – membrane potential effects in parental HEK293, counter-screen for CHT inhibitor project, cell-based, membrane potential dye. shares compounds with CHT inh. choline response; active = decrease or increase beyond buffer ±3SD. membrane potential ratio readout (active if shifted either direction beyond buffer ±3SD; no single direction) at 10 µM. 4% of 2,400 active. AID 493222, 2011;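 also: parental cells lack the transporter so any hit is non-specific; ratio is peak minus trough fluorescence over baseline after EC90 choline challenge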
The depositor's hits bear a star; i = inactive; ? = inconclusive; . = no result shown; + = active, no number. Rows were chosen to be rich in hits. Some 3.2% of all compounds tested hit in one or more screens of this group.

SMILES	Kir21 block	ANO1 block	TMEM16A act	CHT allo act	Rce1 inh	CHT inh	CHT inh conf	HEK293 MPD ctr
CCc1nn2c(NCCOC)cc(C)nc2c1-c1ccc(F)cc1	-3.63	i	i	i	i	-5.12*	48.1%*	i
Cc1ccccc1C(=O)NCCNC(=O)c1cnccn1	-0.13	i	i	i	i	i	.	.
CCOC(=O)c1sc(NC(=O)CCN2CCN(C)CC2)c(C(=O)OCC)c1C	-5.47*	i	i	i	i	-5.27*	46.9%*	i
N/C(=N\NS(=O)(=O)c1ccc(Cl)cc1)c1ccccn1	2.24	i	i	i	i	i	.	.
CC1=NN(C(N)=S)C(=O)C1N=Nc1ccc(Cl)cc1Cl (stereo not drawn)	0.05	i	i	i	i	i	.	.
NS(=O)(=O)c1cccc(NC(=O)COC(=O)CCN2C(=O)c3ccccc3C2=O)c1	.	.	i	.	.	.	.	.
Cc1cc(NC(=O)CCC(=O)N(Cc2ccco2)C2(C(=O)NC3CCCCC3)CCCCC2)no1	-0.08	i	i	i	i	i	.	.
C=CCSc1nc2ccccc2n1Cc1nnc(-c2cccs2)o1	0.36	i	i	i	i	-6.17*	59.5%*	i
O=CN/C=C/c1cc(O)ccc1O	.	i	i	i	.	-7.42*	48.4%*	i
CC(=O)c1cccc(OCC(=O)c2cc(C)n(-c3cc(C)on3)c2C)c1	0.09	i	i	i	i	-4.97*	63.0%*	i
COc1cc(OC)c2c(-c3ccccc3)cc(=O)oc2c1C(CCN1CCCC(C)C1)c1ccc(N(C)C)cc1 (stereo not drawn)	-1.77	i	i	i	i	-5.96*	53.5%*	i
O=C(COc1ccccc1)N1CCN(C(=O)COc2ccccc2)CC1	0.03	i	i	i	i	i	.	.
O=S(=O)(Nc1nc2ccccc2s1)c1cc(F)ccc1F	-0.49	i	i	i	i	i	.	.
CC(C)n1nnnc1SCC(=O)c1ccc2c(c1)OCCO2	0.27	i	i	i	i	i	.	.
O=C(COC(=O)/C=C/c1ccc(F)cc1)NC1CCS(=O)(=O)C1 (stereo not drawn)	.	.	i	.	.	.	.	.
Cc1c(Br)c([N+](=O)[O-])nn1CC(=O)NCc1ccco1	0.66	i	i	i	i	i	.	.
C/C(CC1CC(C)(C)OC1=O)=N\NC(N)=S (stereo not drawn)	-1.03	i	i	i	i	i	.	.
COC(=O)c1ccc(N2CCOCC2)c(NC(=O)c2cccs2)c1	-1.65	i	i	i	i	i	.	.
C=CCn1c(SCC(=O)Nc2cc(C)on2)nnc1-c1ccccc1F	.	.	i	.	.	.	.	.
CC(C)S(=O)(=O)CC(=O)c1ccc(Cl)cc1	-0.89	i	i	i	i	i	.	.
CCOc1ccc(S(=O)(=O)Nc2nc3ccccc3nc2N2CCN(C)CC2)cc1	1.33	i	i	i	i	i	.	.
Cc1ccc(C2=C(O)c3ccccc3C(=O)C2=O)cc1	-0.89	i	i	i	i	i	.	.
C=CCNS(=O)(=O)c1ccc(N2C(=O)c3ccccc3C2=O)cc1	1.87	i	i	i	i	-6.48*	63.2%*	i
O=C(Nc1ccccc1OC(F)F)c1ccc(S(=O)(=O)N2CCCC2)cc1	.	.	i	.	.	.	.	.
CCn1cc(/C=C(\NC(=O)c2ccccc2F)C(=O)NCCCn2ccnc2)c2ccccc21	-0.08	i	i	i	i	-7.18*	28.3%*	i
SMILES	Kir21 block	ANO1 block	TMEM16A act	CHT allo act	Rce1 inh	CHT inh	CHT inh conf	HEK293 MPD ctr
Cc1c(Br)c(C(F)(F)F)nn1CC(=O)NCc1ccco1	1.76	i	i	i	i	-7.75*	i	i
COc1ccc(/C=N/N(C)C2=NS(=O)(=O)c3ccccc32)cc1	-1.22	i	i	i	i	i	.	.
COc1cccc(CNc2ccc(N3CCC(C)CC3)cc2)c1OC	-2.51	i	i	i	i	-5.39*	53.6%*	i
CCSc1nnc([C@H](Cc2ccccc2)NC(=O)OC(C)(C)C)o1	-0.41	i	i	i	i	-7.02*	i	i
O=C1ON=C(c2ccccc2)/C1=C/c1ccc(O)c(O)c1	-5.22*	i	i	i	i	-6.83*	32.6%*	i
COc1ccc(C(=O)NNC(=O)COc2ccc(Cl)cc2)c(OC)c1	0.33	i	i	i	i	i	.	.
Cc1ccc(-n2[nH]c(C)c(/C=N/Nc3ccc([N+](=O)[O-])cc3[N+](=O)[O-])c2=O)cc1C	1.1	25*	i	i	i	-8.38*	35.5%*	i
COc1ccc(C2CC(=O)Oc3c(C(CCN4CCCCC4)c4ccc(N(C)C)cc4)c(OC)cc(OC)c32)cc1 (stereo not drawn)	1.18	i	i	i	i	-5.9*	47.2%*	i
COc1ccccc1/C=N/NC(=O)CCn1cnc2ccccc21	0.02	i	i	i	i	i	.	.
O=C(CNCc1ccccc1)NCCCN1CCCC1=O	0.64	i	.	i	i	i	.	.
Cc1ccc(N2C(=O)N(CC(=O)Nc3c(C)cc(C)cc3Cl)C(=O)C2C)cc1 (stereo not drawn)	-0.51	i	i	i	i	-5.04*	i	i
O=C(CSc1nn(-c2ccc(F)cc2)c(=S)s1)NCC1CCCO1 (stereo not drawn)	-1.11	i	i	i	i	-5.36*	i	i
